Experimental findings from PubChem BioAssay AID463117 (University of Pittsburgh Molecular Library Screening Center, 2010) are described below.

Molecules are shown by their SMILES. Some of the results follow. Active and inactive are the calls of the source.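 The calls were made as follows: active = mean protection from necroptosis of at least 50% over duplicate tests; inactive = mean protection below 50%.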

This experiment is described as follows: rescue of L929 cells from caspase-blocker death – duplicate runs, confirmation (AID 463117).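 Also: 0% = cells with zVAD alone and 100% = vehicle cells without zVAD.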 To be noted: L929 zVAD-induced necroptosis rescue, ATP luminescence, 24 h; at 10 µM; hits give high values.
Regarding `CC(=O)c1cc(C#N)c(SCC(=O)Nc2nccs2)nc1C`, the activation (protection from necroptosis) was 0.793% (inactive).

Turning to `Oc1ccc(-c2onc3ccc(Cl)cc23)cc1`, the activation (protection from necroptosis) is 11.4% (inactive).

As for `CCn1c(SCC(=O)Nc2nc3ccc(OC)cc3s2)nnc1-c1ccoc1C`, the activation (protection from necroptosis) is 1.15% (inactive).

`Cc1ccc(NC(=O)NC2CCCCC2)cc1S(=O)(=O)N1CCOCC1`: the activation (protection from necroptosis) is 2.38% (inactive).

As to `CCOC(=O)N1CCN(C(=O)CNC(=O)Cc2ccc(Cl)cc2)CC1`, the activation (protection from necroptosis) was 34.3% (inactive).

Regarding `COc1ccc(N=Cc2c(O)[nH]c3ccccc23)cc1OC`, the activation (protection from necroptosis) is 76% (active).

With `Cc1cc(-n2cnc(-c3cn(C)nc3C)n2)no1`, the activation (protection from necroptosis) is 27.6% (inactive).

Regarding `COc1ccc(-c2csc(Nc3ccc(O)cc3)n2)cc1`, the activation (protection from necroptosis) was 30.2% (inactive).

As for `Cc1csc(NC(=O)NC2(C(F)(F)F)Oc3ccccc3O2)n1`, the activation (protection from necroptosis) was 1.61% (inactive).

For `Cc1ccccc1NC(=O)CSC1=NCCN1`, the activation (protection from necroptosis) was 7.19% (inactive).

For the compound `CC(=O)Nc1cccc(-c2cnc3ccccc3n2)c1`, the activation (protection from necroptosis) is 1.04% (inactive).

As to `COc1ccc(-n2cnc3cc(NCc4ccco4)ccc32)cc1`, the activation (protection from necroptosis) is 52.9% (active).

For `Cc1ccc(NC(=O)COc2ccc(-n3ccnc3)cc2)cc1Cl`, the activation (protection from necroptosis) was 62.3% (active).

With `CC1CCCCC1NC(=O)/C(C#N)=C/C=C/c1ccccc1[N+](=O)[O-]` (stereo not drawn), the activation (protection from necroptosis) was 4.07% (inactive).

For `CC(=O)c1ccc(S(=O)(=O)N2CCN(C(=O)/C=C/c3ccc4ccccc4n3)CC2)cc1`, the activation (protection from necroptosis) is 2.81% (inactive).

As for `Cc1cc(NC(=O)c2cnn3cccnc23)n(-c2ccccc2)n1`, the activation (protection from necroptosis) was 21.5% (inactive).

For the compound `CC(=O)Nc1ccc(NC(=S)NC(=O)/C=C/c2ccccc2)cc1`, the activation (protection from necroptosis) is -0.0785% (inactive).

On to `CCn1c(SCCC(C)C)nnc1-c1c[nH]c2ccccc12`, for which the activation (protection from necroptosis) is 2.15% (inactive).
